According to PubChem BioAssay AID504333 (National Center for Advancing Translational Sciences (NCATS), 2011):
The campaign covered roughly 360,000 compounds. About 16,000 (4.4%) were called active. Roughly 9% stayed inconclusive and do not appear here. Calls follow the shape of the dose curve; as a rule, active = well fitted inhibition curve with a large enough effect; inconclusive = small, poorly fitted or top-dose-only effect; inactive = no such curve, though single readings can be large or run the other way. The full list was thinned out, with actives kept by preference.

Biological target: Bromodomain adjacent to zinc finger domain protein 2B (Homo sapiens) (UniProt Q9UIF8)
Assay: qHTS Assay for Inhibitors of BAZ2B; also: nearly all actives have a fitted effect of over 60% in size
Conditions: AlphaScreen BAZ2B-H3K14Ac peptide displacement; series mostly up to 114 µM; activity change, negative = inhibition: at the top concentration
In short: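 Inhibition is scored as reduced AlphaScreen emission. The BAZ2B/b-H3(5-23)K14Ac complex (50 nM each) in PBS pH 7.4, 0.01% Tween-20 meets compound (up to 110 uM) for 30 min at RT before bead addition.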
% is scaled to controls: 0 for no effect and ±100 for the full control effect; potency is read from the fitted curve at half-maximal effect.

Sequence of Bromodomain adjacent to zinc finger domain protein 2B (Homo sapiens) (Q9UIF8 whole entry, looked up, the tested form may be a part): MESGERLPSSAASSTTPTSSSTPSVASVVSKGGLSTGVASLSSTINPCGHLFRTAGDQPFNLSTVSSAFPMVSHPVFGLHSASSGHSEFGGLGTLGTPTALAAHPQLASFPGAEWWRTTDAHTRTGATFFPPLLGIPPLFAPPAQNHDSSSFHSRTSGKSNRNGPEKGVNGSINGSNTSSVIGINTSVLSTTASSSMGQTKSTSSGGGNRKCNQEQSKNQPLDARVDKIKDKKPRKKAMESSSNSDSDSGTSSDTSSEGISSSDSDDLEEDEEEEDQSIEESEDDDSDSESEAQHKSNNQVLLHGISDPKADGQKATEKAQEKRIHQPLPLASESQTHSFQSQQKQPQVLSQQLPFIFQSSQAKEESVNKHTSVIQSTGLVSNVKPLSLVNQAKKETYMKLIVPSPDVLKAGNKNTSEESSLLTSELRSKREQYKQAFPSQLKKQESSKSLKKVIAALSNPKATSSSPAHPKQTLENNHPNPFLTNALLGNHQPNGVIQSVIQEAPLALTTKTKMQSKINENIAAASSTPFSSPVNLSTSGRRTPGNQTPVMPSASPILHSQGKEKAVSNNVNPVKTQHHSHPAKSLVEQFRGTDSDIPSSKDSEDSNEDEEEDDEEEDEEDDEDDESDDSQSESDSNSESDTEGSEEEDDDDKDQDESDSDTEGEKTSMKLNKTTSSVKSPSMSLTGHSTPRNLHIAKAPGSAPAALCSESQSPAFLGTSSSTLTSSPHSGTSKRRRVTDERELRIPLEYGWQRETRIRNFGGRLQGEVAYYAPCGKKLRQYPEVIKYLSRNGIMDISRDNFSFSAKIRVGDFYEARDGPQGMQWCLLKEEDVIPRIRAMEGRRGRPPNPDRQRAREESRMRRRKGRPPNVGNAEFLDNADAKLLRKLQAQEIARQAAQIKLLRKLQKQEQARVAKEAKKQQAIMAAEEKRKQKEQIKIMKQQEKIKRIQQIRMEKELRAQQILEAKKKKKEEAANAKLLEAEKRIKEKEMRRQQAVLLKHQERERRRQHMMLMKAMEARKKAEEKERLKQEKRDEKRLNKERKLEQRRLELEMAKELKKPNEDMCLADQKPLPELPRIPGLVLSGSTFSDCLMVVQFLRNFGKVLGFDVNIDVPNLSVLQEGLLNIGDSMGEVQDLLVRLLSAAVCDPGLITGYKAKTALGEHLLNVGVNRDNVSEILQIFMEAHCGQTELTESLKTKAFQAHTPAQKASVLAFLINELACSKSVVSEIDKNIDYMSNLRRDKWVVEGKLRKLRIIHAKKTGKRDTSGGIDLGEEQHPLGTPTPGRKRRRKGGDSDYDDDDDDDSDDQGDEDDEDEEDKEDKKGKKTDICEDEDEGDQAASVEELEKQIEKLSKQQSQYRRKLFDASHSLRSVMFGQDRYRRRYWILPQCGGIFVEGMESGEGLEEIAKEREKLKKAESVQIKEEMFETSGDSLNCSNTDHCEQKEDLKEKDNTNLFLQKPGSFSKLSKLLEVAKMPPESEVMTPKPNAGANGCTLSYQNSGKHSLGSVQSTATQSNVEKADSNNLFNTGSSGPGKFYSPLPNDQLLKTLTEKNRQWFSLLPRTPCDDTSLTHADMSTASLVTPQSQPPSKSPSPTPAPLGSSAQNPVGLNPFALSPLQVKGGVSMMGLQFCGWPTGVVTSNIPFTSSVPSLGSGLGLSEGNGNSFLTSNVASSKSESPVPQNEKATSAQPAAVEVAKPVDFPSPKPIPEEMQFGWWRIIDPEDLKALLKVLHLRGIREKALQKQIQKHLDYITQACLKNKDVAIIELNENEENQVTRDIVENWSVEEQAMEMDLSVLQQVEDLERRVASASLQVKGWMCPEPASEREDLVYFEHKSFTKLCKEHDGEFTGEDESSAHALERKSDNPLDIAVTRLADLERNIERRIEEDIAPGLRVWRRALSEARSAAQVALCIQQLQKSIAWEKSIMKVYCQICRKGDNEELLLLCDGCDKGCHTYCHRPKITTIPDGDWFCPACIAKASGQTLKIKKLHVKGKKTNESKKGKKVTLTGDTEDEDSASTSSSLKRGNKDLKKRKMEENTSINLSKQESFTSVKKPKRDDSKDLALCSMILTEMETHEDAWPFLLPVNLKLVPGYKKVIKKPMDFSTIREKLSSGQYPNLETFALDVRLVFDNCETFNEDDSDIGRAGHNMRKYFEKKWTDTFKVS

SMILES	activity change, negative = inhibition	Potency
CCc1ccc2oc(-c3ccc(C)c(NC(=O)/C=C/c4ccco4)c3)nc2c1	-12.5% (inactive)	
Cc1ccccc1C(=O)NC(=S)Nc1ccc(N2CCN(C(=O)c3ccccc3)CC2)cc1	0.365% (inactive)	
CCOC(=O)N1CCC(NC(=O)c2cnn(-c3cccc(C)c3)c2C2CCN(C(=O)OC(C)(C)C)CC2)CC1	8.59% [at 57.1 µM] (inactive)	
CCOC(=O)C1Sc2[nH]c(=O)sc2C(c2ccc(Cl)cc2)C1C(=O)OCC (stereo not drawn)		50.1 µM (active)
CN(C)CCOc1cccc(Br)c1		44.7 µM (active)
COc1cc(C2C(C(=O)c3ccc(C)o3)=C(O)C(=O)N2Cc2cccnc2)ccc1O (stereo not drawn)		56.2 µM (active)
CCCOc1ccc(-c2cccc(NS(=O)(=O)c3ccccc3)c2)nn1	14.1% (inactive)	
COc1ccc(NC(=O)c2ccc3nc(C(C)C)oc3c2)cc1OC	0.556% (inactive)	
CCOc1ccc(-n2c(O)c(/C=N/Nc3nnc(C)c(=O)[nH]3)c3ccccc3c2=O)cc1		12.6 µM (active)
Cc1ccccc1C(=O)N1CCN(c2ccc(NC(=O)c3cccs3)cc2)CC1	-32.9% (inactive)	
O=C(NCCCn1ccnc1)c1cc(-c2ccccc2)on1	-27.5% (inactive)	
O=C(Nc1cc2c3c(c1)C1CCCC1CN3CC1CCCC21)c1ccc([N+](=O)[O-])cc1 (stereo not drawn)		11.2 µM (active)
CC[C@H](C)[C@@H](C(=O)N1CCNCC1)n1cc([C@@H](N)Cc2ccc(O)cc2)nn1	-27.4% (inactive)	
COc1cccc(OC)c1C(=O)NC(=S)NCc1ccco1		79.4 µM (active)
Fc1ccc(-c2nc(Nc3cccc(Cl)c3)nc3c2COc2ccccc2-3)cc1	-17.8% (inactive)	
O=C1OC(c2ccc(Cl)cc2)=N/C1=C\c1cccnc1	2.81% [at 57.1 µM] (inactive)	
CCOC(=O)c1ccc(NC(=O)C2CCN(S(=O)(=O)c3ccc4c(c3)CCCC(=O)N4)CC2)cc1	4.44% [at 57.1 µM] (inactive)	
O=C(Nc1ccc2nc(SCC(=O)N3CCc4ccccc43)sc2c1)c1ccccc1F	13.1% (inactive)	
COCCNCCOCCOc1cccc(OC)c1	-19% (inactive)	
CCC(=O)N1CCc2cc(Br)cc(S(=O)(=O)CCC(=O)N3CCN(c4ccc(F)cc4)CC3)c21	3.17% (inactive)	
CCN1CCN(Cc2c(O)ccc3oc(C)c(C(=O)Nc4ccc(C)cc4C)c23)CC1	-13.3% (inactive)	
Cc1ccccc1S(=O)(=O)N1[C@@H](c2cccc(Cl)c2)C(C(=O)O)=CC[C@H]1c1ccc(Cl)cc1		79.4 µM (active)
CCN(Cc1ccccc1)Cc1c(O)ccc2c(=O)c(-c3ccc(Cl)cc3Cl)coc12	-1.44% (inactive)	
CC1CCCN(C(=O)c2cc(-c3ccco3)nc3ccccc23)C1 (stereo not drawn)	2.27% (inactive)	
CCOC(=O)c1[nH]c(C)c(CCC(=O)N2CCN(c3ccccc3)CC2)c1C	-11.8% (inactive)	
CCn1c(=O)c(=O)n(CC)c2cc(N3CCCCC3)c(NC(=O)c3cccc(F)c3)cc21	2.52% (inactive)	

SMILES	activity change, negative = inhibition	Potency
Cc1ccc(NC(=O)Cn2c(=O)n(-c3ccccc3)c(=O)c3c4c(sc32)CCCC4)cc1	-2.88% (inactive)	
COc1cccc(Cn2c(CNS(=O)(=O)c3ccc(Cl)s3)nc3cccnc32)c1	-1.14% (inactive)	
COC(=O)c1ccc(NC(=O)c2cnn(-c3ccc(Cl)cc3)c2C2CCN(C(=O)OC(C)(C)C)CC2)cc1	8.38% [at 57.1 µM] (inactive)	
COc1ccc(-n2c(=O)[nH]c3cc(C(=O)NCCc4ccc(OC)c(OC)c4)ccc3c2=O)c(OC)c1	4.46% (inactive)	
Cc1ccc(CN2C(=O)N/C(=C/c3cc(C)n(-c4ccccn4)c3C)C2=O)cc1	-9.16% (inactive)	
CCOc1ccc(S(=O)(=O)N2CCCCCC2)c2ccccc12	15.5% (inactive)	
CC(C)(C)OC(=O)N1CCC(c2c(C(=O)NCc3ccccn3)cnn2-c2ccc(F)cc2)CC1	12.6% [at 57.1 µM] (inactive)	
COc1ccc(C(=O)Nc2onc3c2CCCC3)cc1	-3.98% (inactive)	
O=C(CCCn1c(=O)c2cccn2c2cccnc21)NCc1ccc(F)cc1	-29.1% (inactive)	
COc1ccc2oc(-c3ccc(C)c(NC(=O)c4sc5ccccc5c4Cl)c3)nc2c1	-16.3% (inactive)	
CCc1nc(-c2cc(S(=O)(=O)N3CCN(c4ccc(OC)cc4)CC3)ccc2OC)no1	-33.9% (inactive)	
CCN(CC)C(=O)N(CC)Cc1ccccc1	8.44% (inactive)	
CCOc1ccc2[nH]c(C(=O)N/N=C/c3cccc(OC)c3OC)cc2c1	-3.47% (inactive)	
Cn1c(=O)c2c(SCC(=O)NCC3CCCO3)nc(-c3ccccc3F)nc2n(C)c1=O (stereo not drawn)	6.48% (inactive)	
Cc1cc(C)c(NC(=O)CCc2c(C)nc3c(c(C)nn3C(C)(C)C)c2C)c(C)c1	-12.1% (inactive)	
CN(C)c1ccc(C(CNS(=O)(=O)c2cc(F)ccc2F)N2CCOCC2)cc1 (stereo not drawn)	-25.9% (inactive)	
COc1ccc(-c2nc3sc(CCNS(=O)(=O)c4ccc(F)c(C)c4)c(C)n3n2)cc1	-4.23% (inactive)	
CCOC(=O)C1CCCN(S(=O)(=O)c2cc(-c3cc(C)no3)ccc2OC)C1 (stereo not drawn)	0.155% (inactive)	
Cc1ccc(Cl)cc1N(C)C(=O)Cn1nc(Cc2cccnc2)c2ccccc2c1=O	-25.1% (inactive)	
CCC(=O)N1CCc2cc(Br)cc(S(=O)(=O)NCc3ccc(Cl)cc3)c21	-12.3% (inactive)	
O=C(N/N=C/c1c[nH]c2ccccc12)c1ccccc1O	6.98% (inactive)	
O=[N+]([O-])c1ccc(N2CCN(c3ccc(O)cc3)CC2)c(Cl)c1		20 µM (active)
COc1ccc(CCNC(=O)CCc2c(C)nc3c(c(C)nn3-c3ccc(C)c(C)c3)c2C)c(OC)c1OC	-17% (inactive)	
NS(=O)(=O)c1ccc(NC(=O)COc2ccc(S(=O)(=O)NC3CCCCC3)cc2)cc1	0.548% (inactive)	
COc1ccccc1CNC(=O)CCn1c(=O)c2ccccc2n(CC(=O)Nc2cccc(Cl)c2)c1=O		79.4 µM (active)
COc1cccc(NC(=O)Nc2ccc3c(c2)N(C)C(=O)c2ccccc2S3)c1	-10.1% (inactive)	

SMILES	activity change, negative = inhibition	Potency
COc1ccccc1NC(=O)Cn1cnc2ccc(S(=O)(=O)N3CCC(C)CC3)cc2c1=O	-23.3% (inactive)	
Cc1cc(C)cc(NC(=O)CN2C(=O)c3ccccc3C2=O)c1	5.03% (inactive)	
COc1cccc(C(=O)NC2=NC(c3ccc(N(C)C)cc3)CC(=O)N2)c1 (stereo not drawn)	-14.6% (inactive)	
CCCCOc1ccc(CN2C(=O)C(=O)c3cc(Br)cc(C)c32)cc1OC		6.31 µM (active)
COc1ccc(Cc2nnc(N/N=C/c3ccccc3O)[nH]c2=O)cc1OC		6.31 µM (active)
Cc1ccc(C2C3=C(Nc4[nH]n(-c5ccccc5)c(=O)c42)c2ccccc2C3=O)cc1 (stereo not drawn)		35.5 µM (active)
Cc1ccc(OCc2n[nH]c(=S)n2-c2ccccc2)cc1	-27.8% (inactive)	
Cc1cc(C(=O)O)ccc1[N+](=O)[O-]	-31.3% (inactive)	
COc1ccccc1OCc1nc2ccccc2s1	38.4% (inactive)	
COc1ccc(-c2cn3c(n2)sc2cc(C(=O)Nc4ccc(F)cc4)ccc23)cc1	1.57% (inactive)	
CCOC(=O)C1CCCCN1Cc1ccc(OC)c(OC)c1OC (stereo not drawn)		31.6 µM (active)
C/C(=N\NC(=O)Cc1ccc(Cl)cc1)c1ccccn1		44.7 µM (active)
Cc1ccc(C)c(N2CCN(C(=O)C3CCC(CNS(=O)(=O)c4cccs4)CC3)CC2)c1 (stereo not drawn)	-36.8% (inactive)	
O=C(C1CCCN(S(=O)(=O)c2cccc3nonc23)C1)N1CCN(c2ccccc2F)CC1 (stereo not drawn)	-31.9% (inactive)	
Cc1cccc(NC(=S)NCCN(C2CCCCC2)C2CCCC2)c1	-24.5% (inactive)	
Oc1cccc(/C=N/Nc2ccc(Cl)nn2)c1O		8.91 µM (active)
COc1ccc(-c2nc(S(=O)(=O)c3ccccc3)c(N3CCCCC3)o2)cc1	1.28% (inactive)	
CSc1ccc(C2C(C(=O)Nc3ccccc3)=C(C)Nc3nc4ccccc4n32)cc1 (stereo not drawn)	-18.3% (inactive)	
COc1ccc(C(=O)c2c(C)c(CCC#N)n3ccccc23)c(OC)c1	-17.9% (inactive)	
COC(=O)C1=C(C)N(C(C)c2ccccc2)C(=O)/C1=C\c1ccco1 (stereo not drawn)		20 µM (active)
O=C(O)CCC(=O)NCc1ccc2[nH]c3c(c2c1)CCCC3	-1.26% (inactive)	
COc1ccc(CC(=O)N2CC(=O)Nc3ccc(Br)cc3C2c2ccc(F)cc2)cc1OC (stereo not drawn)	-14.3% (inactive)	
CCOc1cccc(CC(=O)N2CCc3c([nH]c4ccccc34)C2c2ccc(OC)cc2)c1OCC (stereo not drawn)	-24.8% (inactive)	
CC(C)(C)c1cc(C(=O)N/N=C/c2ccc([N+](=O)[O-])s2)n[nH]1	-1.13% (inactive)	
CCC(=O)N1CCc2cc(CNS(=O)(=O)c3ccc(Br)s3)ccc21	4% (inactive)	
COc1ccc(CCC(=O)NCCc2csc(-c3ccc(Cl)cc3)n2)cc1	-4.25% (inactive)	

SMILES	activity change, negative = inhibition	Potency
O=C(Nc1ccccc1)c1nnsc1S(=O)(=O)c1ccc(Cl)cc1		44.7 µM (active)
CC(=O)N1CCCc2cc(S(=O)(=O)Nc3ccc(Cl)cc3F)ccc21	-5.37% (inactive)	
N#Cc1ccsc1NC(=O)CN1CCN(S(=O)(=O)c2cc(Cl)ccc2Cl)CC1	-11.6% (inactive)	
COc1ccc(OCC(=O)Nc2cccc(C(=O)OCc3cc(=O)n4nc(C)sc4n3)c2)cc1	-5.85% (inactive)	
O=C(CSc1nc2ccccc2nc1Cc1ccccc1)N1CCCCC1	36% (inactive)	
Cc1ccc(CNC(=O)CCc2c(C)nc3nc(CNC(=O)OC(C)(C)C)nn3c2C)cc1	2.01% (inactive)	
O=[N+]([O-])c1ccccc1S(=O)(=O)Nc1cccc2cccnc12		25.1 µM (active)
COc1ccccc1NC(=O)c1oc2ccccc2c1NC(=O)C(C)C	0.844% (inactive)	
O=C(CSc1nc2c(c(=O)[nH]1)CN(Cc1ccc(F)cc1)CC2)Nc1ccccc1Cl	1.1% (inactive)	
CCOc1ccc(/C=N/NC(=O)CSc2ccccn2)cc1O	-16.7% (inactive)	
COc1ccccc1-c1nnc(SCC(N)=O)o1	-1.92% (inactive)	
O=C(CNC(=O)C1COc2ccccc2O1)N/N=C/c1cc(Br)c(O)c(Br)c1 (stereo not drawn)	-26.2% (inactive)	
O=C(NCCc1csc(-c2ccc(C(F)(F)F)cc2)n1)C(=O)Nc1ccc(F)c(Cl)c1	1.15% (inactive)	
O=C(NCc1ccccc1)C1CCN(S(=O)(=O)c2ccc3[nH]c(=O)ccc3c2)CC1	7.93% (inactive)	
CN(C)CCOCCOc1ccc(Cl)c2ccccc12		50.1 µM (active)
CCOc1ccccc1NC(=O)CN1CCN(S(=O)(=O)c2ccc(Br)cc2)CC1	7.77% [at 57.1 µM] (inactive)	
Clc1ccc(N/N=C/c2cccs2)nn1		50.1 µM (active)
Cc1ccccc1NC(=O)Cn1c(=O)n(CCc2ccccc2)c(=O)c2ccccc21	1.27% (inactive)	
COc1ccccc1NC(=O)c1cc(C2CC2)nc2c1c(C)nn2-c1ccc(C)cc1	12.9% [at 57.1 µM] (inactive)	
CCCCN1C(=O)/C(=C2/Sc3ccc(Cl)cc3N2CC)SC1=S	8.39% [at 57.1 µM] (inactive)	
S=c1[nH]nc(-c2ccncc2)n1/N=C/c1ccccc1Cl	-0.298% (inactive)	
O=C(/C=C/c1ccco1)NC(=S)Nc1ccccc1Br	-36.4% (inactive)	
Cc1cc(C)c2oc(-c3cccc(NC(=O)c4cccc(F)c4)c3C)nc2c1	-5.05% (inactive)	
O=C(COC(=O)c1cnc(Cl)c(Cl)c1)NCc1ccco1		50.1 µM (active)
Cc1ccc(CCNC(=O)c2ccc(CNS(=O)(=O)c3ccc(C)cc3)cc2)cc1	0.772% (inactive)	
